A selection: hits, their analogues and other compounds. The true share with any hit is near 2.4%.
Pol eta inh – blocks human DNA polymerase eta activity; Q9Y253; recombinant Pol eta, fluorescent DNA replication assay; Potency, µM (series often up to 114 µM), for inactives: at the top dose activity change, negative = inhibition, most hits filed as inhibitors; 1.2% of 390,000 active; AID 588591; further: on the % scale 0 is the no-effect control and ±100 the full control effect
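Fluorescent replication assay: 50 nM final substrate added after a 15 min room-temperature compound preincubation with 10 nM enzyme. Signal taken at 0 min and again at 10 min.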
TDP1 block – inhibitors of human tyrosyl-DNA phosphodiesterase TDP1; Q9NUW8; recombinant TDP1, AlphaScreen DNA substrate cleavage; Potency, µM (doses to about 130 µM), for inactives: at the top dose activity change, negative = inhibition, actives largely listed as inhibitors; 0.28% of 350,000 active; further: on the % scale 0 is the no-effect control and ±100 the full control effect; nearly all actives have a fitted effect of over 40% in size
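Steps: enzyme plus compound, 15 min RT; add biotin/phosphotyrosine-FITC oligonucleotide (15 nM final), react 5 min; add donor/acceptor beads (10 ug/ml final), 10 min; read AlphaScreen. Tdp1 at 1 nM final.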
Pol iota inh – DNA polymerase iota (human) inhibition. AID 588590. Q9UNA4. 1% of 390,000 active. Potency, µM (doses to about 115 µM), for inactives: top-dose activity, negative = inhibition, most hits filed as inhibitors. Pol iota fluorescent replication assay, 10 min
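Pol iota at 10 nM preincubated 15 min with compounds at room temperature; reaction started with fluorescent substrate, 50 nM final. Fluorescence read kinetically at 0 and 10 min; buffer-only wells as negative control.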
POLB inh – inhibitors of human DNA polymerase beta; P06746; Pol beta primer extension/strand displacement, fluorescence kinetic; Potency, µM (highest dose often 114 µM), for the others: at the highest dose activity change, negative = inhibition, usual class: inhibitors; 1.3% of 340,000 active; AID 485314; further: on the % scale 0 is the no-effect control and ±100 the full control effect
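Pol beta (10 nM) and compounds were preincubated 15 min at room temperature, then 50 nM substrate (final) started primer extension/strand displacement. Reads were taken at 0 and 10 min; concentration-response data were fitted to a four-parameter Hill equation.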
Pol kappa inh – blocks human DNA polymerase kappa activity. Q9UBT6. purified Pol kappa, fluorescent DNA synthesis assay, 10 min. Potency, µM (doses to about 107 µM), without a hit: top-dose activity, negative = inhibition, hits mostly inhibitors. 0.53% of 400,000 active. AID 588579; further: on the % scale 0 is the no-effect control and ±100 the full control effect
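10 nM Pol kappa preincubated 15 min at room temperature with compounds, then reaction started with substrate at 50 nM final. Fluorescence read kinetically at 0 and 10 min; buffer-only wells served as negative control.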
Numbers without * were called inactive; u = inconclusive; x = no result shown; [ ] = dose if it differs, or a comment. The call rests on the fitted dose curve; in most records, active means well fitted curve in the direction sought with a large enough effect; inconclusive means small, poorly fitted or top-dose-only effect, or another doubt; inactive means no such curve, though single readings can be large; an effect the other way counts as inactive or inconclusive. Potency means the concentration at half of the fitted maximal effect.

SMILES	Pol eta inh	TDP1 block	Pol iota inh	POLB inh	Pol kappa inh
CCOc1ccc(Nc2cc(C)nc3nc(Cc4ccc(Cl)cc4)nn23)cc1	-20%	-12%	79µM*	u	-29%
Oc1cc2c(c(Cl)c1O)CCNCC2c1ccccc1 (stereo not drawn)	u	11%[56.1 µM]	32µM*	u	11%[60.1 µM]
COc1ccccc1NC(=O)c1c([N+](=O)[O-])cnn1C	3%	1.4µM*	-15%	105%	-5%
O=S(=O)(Nc1ccccc1)c1ccc(-c2cnc(C3CC3)o2)cc1	-13%	3%	79µM*	5%	8%
COCCCNC(=O)c1cc2c(-c3cccc(OC)c3)nn(C)c2s1	-5%	5%	22%	51%	9%
C=CCn1c(SCC(=O)O)nnc1-c1ccc(C(C)(C)C)cc1	u	7%	5%	1%	-3%
COc1ccc(C(=O)C2C(=O)C(=O)N(Cc3ccco3)C2c2cccs2)cc1 (stereo not drawn)	x	3%	u	x	-22%
O=C(CCCN1C(=O)/C(=C/c2ccc3c(c2)OCO3)SC1=S)Nc1ccc(C(=O)O)cc1	89µM*	4%	-22%	1%	-12%
CCCN(CCC)CCCNC(=O)c1cc2c(-c3ccc(OC)c(OC)c3)nn(C)c2s1	u	-5%	u	40µM*	u
CCCCc1nc2sc3c(SCC(=O)NCc4ccco4)ncnc3c2c2c1CCC2	22µM*	3%	-15%	u	-21%
COc1ccc(CNC(=O)c2cnc(C)cn2)cc1	16µM*	-3%	u	28µM*	-7%
OCCN1CCN(C(c2cccs2)c2ccc3cccnc3c2O)CC1 (stereo not drawn)	x	7.1µM*	x	34%	x
Cc1cc2c(s1)c(/C=N/O)c(C(=O)NCc1ccccc1F)n2C	x	0%	x	x	x
Cc1[nH]n(-c2ccccc2)c(=O)c1C(c1cccc([N+](=O)[O-])c1)c1c(C)[nH]n(-c2ccccc2)c1=O	-5%	11%	u	22%	-12%
Cc1cc(SCC(=O)Nc2ccc(Cl)cc2)nc2ccccc12	x	x	36%	u	6%
CCn1c(C)nc2cc(C(=O)N/N=C/c3ccc(N4CCOCC4)cc3)ccc21	-18%	8%	u	22µM*	-17%
COc1cccc(C(=O)Nc2cccc(-c3cn4c(C)csc4n3)c2)c1OC	-9%	8%	1%	-19%	-3%[60.1 µM]
Cc1ccc(Cl)cc1NC(=O)CN1C(=O)CCc2ccccc21	-9%	0%	17%	0%	2%
Nc1c(C(=O)Nc2nccs2)sc2nc(-c3cccs3)cc(C(F)(F)F)c12	u	-5%	-12%	45µM*	1%
O=C1CC(NS(=O)(=O)c2ccc([N+](=O)[O-])cc2)CN1c1ccc2c(c1)OCCO2 (stereo not drawn)	2%	x	17%	x	-8%
CCOC(=O)c1cccc(NC(=O)c2ccc3snnc3c2)c1	-10%	0%	5%	23%	1%
COc1cccc(N2C(=O)c3ccccc3C2=O)c1	x	-12%	x	x	x
COc1ccc(/C=C2\SC(=O)N(CCCC(=O)Nc3ccc(C(=O)O)cc3)C2=O)cc1	-2%	x	x	x	x
CC(=O)N1CCc2cc(S(=O)(=O)CCC(=O)N3CCN(c4ccccc4)CC3)ccc21	8%	3%	-17%	1.3µM*	-9%
O=C(Oc1ccc([N+](=O)[O-])cc1)C1CC(=O)N(c2ccc3c(c2)OCCO3)C1 (stereo not drawn)	u	x	79µM*	x	-42%
CCOc1ccc(-n2c(C)cc(C(=O)CCl)c2C)cc1	u	3%	33%	-21%	-8%
NC(=O)/C(=C/c1ccco1)C(N)=S	-6%	10µM*	u	-9%	u
